Compounds without any hit were thinned out: in the full panel of roughly 83,000, 20% have a hit.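 Activity criterion: percent growth below 10, measured after cells in 96-well plates were exposed to a single compound concentration for 48 hours.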 The source made the active and inactive calls.
Tests used:
Assay in all cases: NCI-60 one-dose screen, 48 h (100 = growth as untreated, 0 = no growth, -100 = all killed)
HCT-15 colon = tested on: HCT-15 colon
HT29 colon = tested on: HT29 colon
SNB-75 CNS = conditions: 10 µM unless noted
SNB-19 CNS = tested on: SNB-19 CNS
U251 CNS = tested on: U251 CNS
PC-3 prostate = tested on: PC-3 prostate
SK-MEL-5 melanoma = tested on: SK-MEL-5 melanoma
UACC-62 melanoma = tested on: UACC-62 melanoma
LOX IMVI melanoma = tested on: LOX IMVI melanoma
SK-MEL-28 melanoma = tested on: SK-MEL-28 melanoma
SK-MEL-2 melanoma = tested on: SK-MEL-2 melanoma
EKVX NSCLC = tested on: EKVX NSCLC
SN12C renal = tested on: SN12C renal
UO-31 renal = tested on: UO-31 renal
TK-10 renal = tested on: TK-10 renal
ACHN renal = tested on: ACHN renal
CAKI-1 renal = tested on: CAKI-1 renal
A498 renal = tested on: A498 renal
CCRF-CEM leukemia = tested on: CCRF-CEM leukemia
MOLT-4 leukemia = conditions: 10 µM unless noted

Measured: growth

NS(=O)(=O)c1ccc(Nc2nc(N/N=C/c3cc(Br)c(O)c(Br)c3)nc(Nc3ccccc3)n2)cc1
active: SK-MEL-5 melanoma; 10 µM unless noted -26.6% | UACC-62 melanoma; 10 µM unless noted -26.6% | LOX IMVI melanoma; 10 µM unless noted -23.5% | SK-MEL-2 melanoma; 10 µM unless noted -5.4% | MOLT-4 leukemia -8.36%
inactive: HCT-15 colon; 10 µM unless noted 80.5% | HT29 colon; 10 µM unless noted 32.1% | SNB-75 CNS 25.7% | SNB-19 CNS; 10 µM unless noted 14.9% | U251 CNS; 10 µM unless noted 27.6% | PC-3 prostate; 10 µM unless noted 57.7% | SK-MEL-28 melanoma; 10 µM unless noted 34.4% | EKVX NSCLC; 10 µM unless noted 86.3% | SN12C renal; 10 µM unless noted 46.3% | UO-31 renal; 10 µM unless noted 85.3% | TK-10 renal; 10 µM unless noted 113% | ACHN renal; 10 µM unless noted 92.3% | CAKI-1 renal; 10 µM unless noted 94.4% | A498 renal; 10 µM unless noted 102% | CCRF-CEM leukemia; 10 µM unless noted 10.5%

CC/C(=C(/c1ccc(O)cc1)c1ccc(OCCN(C)C(=O)CCOCCNC(=O)Cc2ccc3c(c2)CN([C@@H]2CCC(=O)NC2=O)C3=O)cc1)c1ccccc1
active: CCRF-CEM leukemia; 1 µM 3.79%
inactive: HCT-15 colon; 1 µM 108% | HCT-15 colon; 10 µM 100% | HT29 colon; 1 µM 103% | HT29 colon; 10 µM 91.3% | SNB-19 CNS; 1 µM 75.9% | SNB-19 CNS; 10 µM 62.1% | U251 CNS; 1 µM 96.2% | U251 CNS; 10 µM 92.6% | PC-3 prostate; 1 µM 42.7% | PC-3 prostate; 10 µM 27.4% | SK-MEL-5 melanoma; 1 µM 97% | SK-MEL-5 melanoma; 10 µM 71.5% | UACC-62 melanoma; 1 µM 96.9% | UACC-62 melanoma; 10 µM 85.5% | LOX IMVI melanoma; 1 µM 99.2% | LOX IMVI melanoma; 10 µM 93.6% | SK-MEL-28 melanoma; 1 µM 101% | SK-MEL-28 melanoma; 10 µM 80.2% | SK-MEL-2 melanoma; 1 µM 101% | SK-MEL-2 melanoma; 10 µM 74.7% | EKVX NSCLC; 1 µM 102% | EKVX NSCLC; 10 µM 97.8% | SN12C renal; 1 µM 89% | SN12C renal; 10 µM 78% | UO-31 renal; 1 µM 92% | UO-31 renal; 10 µM 86.8% | TK-10 renal; 1 µM 94% | TK-10 renal; 10 µM 93.5% | ACHN renal; 1 µM 103% | ACHN renal; 10 µM 101% | CAKI-1 renal; 1 µM 99% | CAKI-1 renal; 10 µM 94.9% | A498 renal; 1 µM 127% | A498 renal; 10 µM 97.7% | CCRF-CEM leukemia; 10 µM 22.9%

Cc1cn(-c2cc(NC(=O)c3ccc(C)c(-n4cc(-c5cnc6cccnn56)nn4)c3)cc(C(F)(F)F)c2)cn1
inactive: HCT-15 colon; 10 µM unless noted 84.8% | SNB-75 CNS 122% | SNB-19 CNS; 10 µM unless noted 109% | U251 CNS; 10 µM unless noted 44.3% | PC-3 prostate; 10 µM unless noted 102% | SK-MEL-5 melanoma; 10 µM unless noted 53.9% | UACC-62 melanoma; 10 µM unless noted 11.3% | LOX IMVI melanoma; 10 µM unless noted 26.8% | SK-MEL-28 melanoma; 10 µM unless noted 23.5% | SK-MEL-2 melanoma; 10 µM unless noted 64.9% | EKVX NSCLC; 10 µM unless noted 98.9% | SN12C renal; 10 µM unless noted 85.9% | UO-31 renal; 10 µM unless noted 58.2% | TK-10 renal; 10 µM unless noted 111% | ACHN renal; 10 µM unless noted 85.7% | CAKI-1 renal; 10 µM unless noted 94.7% | A498 renal; 10 µM unless noted 185% | CCRF-CEM leukemia; 10 µM unless noted 54.6% | MOLT-4 leukemia 38.9%
active: HT29 colon; 10 µM unless noted 7.41%

CC(C)(C)C(=O)c1c2c(c3ccc4c5ccccc5ccc4n13)C(=O)c1ccccc1C2=O
inactive: HCT-15 colon; 10 µM unless noted 81.7% | HT29 colon; 10 µM unless noted 111% | SNB-75 CNS 122% | SNB-19 CNS; 10 µM unless noted 88.7% | U251 CNS; 10 µM unless noted 98.5% | PC-3 prostate; 10 µM unless noted 83% | SK-MEL-5 melanoma; 10 µM unless noted 78.8% | UACC-62 melanoma; 10 µM unless noted 97.2% | LOX IMVI melanoma; 10 µM unless noted 73.2% | SK-MEL-28 melanoma; 10 µM unless noted 105% | SK-MEL-2 melanoma; 10 µM unless noted 104% | EKVX NSCLC; 10 µM unless noted 86.2% | SN12C renal; 10 µM unless noted 99% | UO-31 renal; 10 µM unless noted 67.9% | TK-10 renal; 10 µM unless noted 118% | ACHN renal; 10 µM unless noted 79.2% | CAKI-1 renal; 10 µM unless noted 85.4% | A498 renal; 10 µM unless noted 188% | CCRF-CEM leukemia; 10 µM unless noted 99.7% | MOLT-4 leukemia 94.3%

O=C(/C=C1\C(=O)N(Cc2ccccc2)c2ccccc21)c1cc2ccccc2oc1=O
inactive: HCT-15 colon; 10 µM unless noted 31.8% | HT29 colon; 10 µM unless noted 113% | SNB-75 CNS 88% | SNB-19 CNS; 10 µM unless noted 102% | U251 CNS; 10 µM unless noted 98.4% | PC-3 prostate; 10 µM unless noted 90.7% | SK-MEL-5 melanoma; 10 µM unless noted 90.2% | UACC-62 melanoma; 10 µM unless noted 79.5% | LOX IMVI melanoma; 10 µM unless noted 85.2% | SK-MEL-28 melanoma; 10 µM unless noted 92.1% | SK-MEL-2 melanoma; 10 µM unless noted 109% | EKVX NSCLC; 10 µM unless noted 79.6% | SN12C renal; 10 µM unless noted 93% | UO-31 renal; 10 µM unless noted 42.9% | TK-10 renal; 10 µM unless noted 84.6% | ACHN renal; 10 µM unless noted 17.9% | CAKI-1 renal; 10 µM unless noted 69.9% | A498 renal; 10 µM unless noted 144% | CCRF-CEM leukemia; 10 µM unless noted 43.6% | MOLT-4 leukemia 31.9%

Cc1cnc2ccc(Oc3ccccc3-c3ccccc3)nn12
inactive: HCT-15 colon; 10 µM unless noted 103% | HT29 colon; 10 µM unless noted 108% | SNB-75 CNS 126% | SNB-19 CNS; 10 µM unless noted 99.7% | U251 CNS; 10 µM unless noted 100% | PC-3 prostate; 10 µM unless noted 105% | SK-MEL-5 melanoma; 10 µM unless noted 107% | UACC-62 melanoma; 10 µM unless noted 101% | LOX IMVI melanoma; 10 µM unless noted 97.9% | SK-MEL-28 melanoma; 10 µM unless noted 113% | SK-MEL-2 melanoma; 10 µM unless noted 108% | EKVX NSCLC; 10 µM unless noted 100% | SN12C renal; 10 µM unless noted 100% | UO-31 renal; 10 µM unless noted 90.1% | TK-10 renal; 10 µM unless noted 106% | ACHN renal; 10 µM unless noted 105% | CAKI-1 renal; 10 µM unless noted 94.5% | A498 renal; 10 µM unless noted 116% | CCRF-CEM leukemia; 10 µM unless noted 103% | MOLT-4 leukemia 107%

COc1cc(-c2ccc3ncnc(N4CCc5ccc(Cl)cc54)c3c2)cnc1Cl
active: SNB-75 CNS -2.67% | SK-MEL-5 melanoma; 10 µM unless noted -1.72% | EKVX NSCLC; 10 µM unless noted 2.35% | UO-31 renal; 10 µM unless noted 5.14% | A498 renal; 10 µM unless noted -4.48% | MOLT-4 leukemia 6.74%
inactive: HCT-15 colon; 10 µM unless noted 24% | HT29 colon; 10 µM unless noted 15.1% | SNB-19 CNS; 10 µM unless noted 35% | U251 CNS; 10 µM unless noted 45.6% | PC-3 prostate; 10 µM unless noted 14.5% | UACC-62 melanoma; 10 µM unless noted 10% | LOX IMVI melanoma; 10 µM unless noted 11.7% | SK-MEL-28 melanoma; 10 µM unless noted 23.8% | SK-MEL-2 melanoma; 10 µM unless noted 54.2% | SN12C renal; 10 µM unless noted 26.9% | TK-10 renal; 10 µM unless noted 29.5% | ACHN renal; 10 µM unless noted 14.1% | CAKI-1 renal; 10 µM unless noted 12.9% | CCRF-CEM leukemia; 10 µM unless noted 12.2%
